Source: PubChem BioAssay
Calls of active or inactive are those of the source. Unless noted, the rule behind the calls is not given here.

Tests used:
[1] = system: Wnt5a (protein binding on small-molecule microarray); experiment: Wnt5a binders on small-molecule microarray, primary screen, biophysical, 635/667 nm fluorescence (AID 1142); settings: 635 nm fluorescence, higher = more signal;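 note: fluorescence read at 667 nm with signal to noise per printed feature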
[2] = cell viability in Huh7 cells, primary screen, cytotoxicity control for HCV replication inhibitor project, CellTiter-Glo luminescence, basal, 48 h (AID 1143); settings: Huh7 HCV replicon, higher = more signal, called active from +8 up or from −8 down;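 note: Huh7 hepatoma cells carrying a hepatitis C replication reporter with no stimulus; test concentration not given here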
[3] = P. aeruginosa biofilm formation inhibitors, primary screen, PAO1 strain, BacTiter-Glo luminescence, LB-PBS (AID 1144); settings: 12 h, higher = more signal
[4] = CREB reporter modulators without forskolin, primary screen, cell-based, PC12, CRE-LacZ reporter, unstimulated (AID 1145); settings: no forskolin, luminescence, 4.5 h, higher = more signal, called active from +8 up or from −8 down
[5] = CREB reporter modulators under forskolin, primary screen, cell-based, PC12, CRE-LacZ reporter, forskolin-stimulated (AID 1146); settings: luminescence, 4.5 h, higher = more signal, called active from +8 up or from −8 down;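 note: PC12 cells with 6xCRE LacZ reporter stimulated by forskolin 10 µM; beta-galactosidase reporter signal reflecting CREB driven transcription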
[6] = target: Streptavidin (Streptomyces avidinii) (UniProt P22629); experiment: streptavidin binders on small-molecule microarray, primary screen, artefact control for SMM compound annotation, biophysical, 635/667 nm fluorescence (AID 1147); settings: streptavidin binding, higher = more signal;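 note: signal reflects streptavidin binding to arrayed compounds as a control protein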
Streptavidin (Streptomyces avidinii), sequence (P22629 whole entry, looked up): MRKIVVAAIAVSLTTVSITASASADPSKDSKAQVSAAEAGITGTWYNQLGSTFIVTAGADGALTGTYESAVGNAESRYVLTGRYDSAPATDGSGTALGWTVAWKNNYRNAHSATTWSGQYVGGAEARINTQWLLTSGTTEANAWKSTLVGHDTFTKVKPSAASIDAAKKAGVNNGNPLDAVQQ

[7] = small-molecule binders of probe aInhba, primary screen, biochemical, small-molecule microarray, 635/667 nm fluorescence (AID 1148); settings: higher = more signal;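 note: score merges 667nm spot fluorescence with signal-to-noise for antibody binding to printed compounds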
Torsin-1A (Homo sapiens) [8] = target: Torsin-1A (Homo sapiens) (UniProt O14656); experiment: torsin A binders from cell lysate, primary screen, small-molecule microarray, wild-type, 635/667 nm (AID 1149); settings: COS7 hTOR1A-WT lysate, 635 nm fluorescence, higher = more signal
Torsin-1A (Homo sapiens), sequence (O14656 whole entry, looked up): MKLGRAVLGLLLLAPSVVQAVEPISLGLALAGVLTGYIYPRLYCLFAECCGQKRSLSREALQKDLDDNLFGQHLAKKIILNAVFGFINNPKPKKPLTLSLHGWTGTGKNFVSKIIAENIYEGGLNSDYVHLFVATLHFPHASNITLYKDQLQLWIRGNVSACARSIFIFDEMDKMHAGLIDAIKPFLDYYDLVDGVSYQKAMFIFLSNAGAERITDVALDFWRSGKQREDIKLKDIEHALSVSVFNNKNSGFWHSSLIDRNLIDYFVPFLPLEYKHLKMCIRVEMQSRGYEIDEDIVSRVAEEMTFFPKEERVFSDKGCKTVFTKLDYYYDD

Torsin-1A (Homo sapiens) [9] = target: Torsin-1A (Homo sapiens) (UniProt O14656); experiment: small-molecule binders of mutant TOR1A in lysate, primary screen, cell lysate, small-molecule microarray, COS7 lysate, 635/667 nm fluorescence (AID 1150); settings: COS7 hTOR1A mutant lysate, 635 nm fluorescence, higher = more signal;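 note: score pools 667 nm emission and signal to noise measuring lysate protein binding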
[10] = system: Sonic hedgehog protein (Shh); experiment: small-molecule binders of Shh protein, primary screen, biochemical, small-molecule microarray, 635/667 nm fluorescence (AID 1151); settings: small-molecule microarray binding, 635 nm fluorescence; higher = more signal;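 note: Shh protein binding to compounds spotted on small-molecule microarray slides; score combines spot fluorescence intensity with signal-to-noise across triplicate slides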
[11] = E. coli DRC41 culture turbidity changes, primary screen, E. coli filamentation inducer project, strain DRC41, OD650, 48 h (AID 1152);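 note: E. coli MC1000 strain DRC41 lacking acrAB efflux pump and sulA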; settings: E. coli DRC41 (acrAB sulA), higher = more signal, called active from +8 up or from −8 down
[12] = small-molecule binders of probe aLefty1, primary screen, biochemical, small-molecule microarray, 635/667 nm fluorescence (AID 1153); settings: higher = more signal;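 note: score merges spot fluorescence with signal-to-noise ratio from the scanned slide images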
[13] = PSAC antagonists in infected red cells, primary screen, cell-based, P. falciparum Indochina, OD700, 1 h (AID 1154); settings: P. falciparum Indochina infected RBC osmotic lysis, higher = more signal, called active from +8 up or from −8 down
[14] = PSAC antagonists in infected red cells, primary screen, cell-based, P. falciparum Indochina, OD700, 2 h (AID 1155);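 note: lysis reports solute entry through the parasite surface anion channel PSAC; channel blockers reduce lysis of infected cells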; settings: P. falciparum Indochina infected erythrocytes, osmotic lysis OD700; higher = more signal, called active from +8 up or from −8 down
[15] = osmotic lysis modulators in infected erythrocytes, primary screen, PSAC antagonist project, cell-based, P. falciparum Indochina, OD700, 3 h (AID 1156); settings: higher = more signal, called active from +8 up or from −8 down
[16] = PSAC antagonists in infected red cells, primary screen, cell-based, P. falciparum Indochina, OD700, 18 h (AID 1157); settings: P. falciparum Indochina infected erythrocytes, osmotic lysis OD700, 18 h; higher = more signal, called active from +8 up or from −8 down
[17] = modulators of S6 phosphorylation in cells, primary screen, cell-based, A549, cytoblot, luminescence, serum-stimulated (AID 1158); settings: A549 phospho-S6 cytoblot, 5 h, higher = more signal;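 note: serum-stimulated A549 lung adenocarcinoma cells; signal is phosphorylated S6 detected by cytoblot immunostaining with HRP secondary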
[18] = target: NADPH oxidase 2 (Homo sapiens) (UniProt P04839); experiment: NOX2-dependent H2O2 signal modulators, primary screen, NOX inhibitor project, cell-based, HEK293-NOX2, PMA-stimulated, Amplex Red fluorescence (AID 1159); settings: 45 min, higher = more signal, called active from +8 up or from −8 down; note: test concentration not given here
NADPH oxidase 2 (Homo sapiens), sequence (P04839 whole entry, looked up): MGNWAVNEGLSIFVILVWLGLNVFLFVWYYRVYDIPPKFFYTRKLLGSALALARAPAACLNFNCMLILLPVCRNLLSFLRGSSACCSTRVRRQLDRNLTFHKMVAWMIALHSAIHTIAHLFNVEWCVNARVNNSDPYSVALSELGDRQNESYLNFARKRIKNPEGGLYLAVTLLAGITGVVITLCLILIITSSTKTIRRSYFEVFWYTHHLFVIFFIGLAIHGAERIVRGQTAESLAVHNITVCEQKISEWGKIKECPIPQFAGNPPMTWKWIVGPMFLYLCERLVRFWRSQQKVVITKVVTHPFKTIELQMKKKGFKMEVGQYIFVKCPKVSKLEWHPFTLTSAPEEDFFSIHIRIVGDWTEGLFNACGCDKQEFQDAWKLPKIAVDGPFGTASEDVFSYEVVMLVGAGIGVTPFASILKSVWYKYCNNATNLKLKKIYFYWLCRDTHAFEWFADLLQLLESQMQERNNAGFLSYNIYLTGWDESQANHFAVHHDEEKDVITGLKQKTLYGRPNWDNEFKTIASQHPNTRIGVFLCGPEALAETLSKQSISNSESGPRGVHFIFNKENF

[19] = target: NADPH oxidase 4 (Homo sapiens) (UniProt Q9NPH5); experiment: NOX4-dependent H2O2 signal modulators, primary screen, NOX inhibitor project, cell-based, HEK293-NOX4, tetracycline-induced, Amplex Red fluorescence (AID 1160); settings: 45 min, higher = more signal, called active from +8 up or from −8 down
NADPH oxidase 4 (Homo sapiens), sequence (Q9NPH5 whole entry, looked up): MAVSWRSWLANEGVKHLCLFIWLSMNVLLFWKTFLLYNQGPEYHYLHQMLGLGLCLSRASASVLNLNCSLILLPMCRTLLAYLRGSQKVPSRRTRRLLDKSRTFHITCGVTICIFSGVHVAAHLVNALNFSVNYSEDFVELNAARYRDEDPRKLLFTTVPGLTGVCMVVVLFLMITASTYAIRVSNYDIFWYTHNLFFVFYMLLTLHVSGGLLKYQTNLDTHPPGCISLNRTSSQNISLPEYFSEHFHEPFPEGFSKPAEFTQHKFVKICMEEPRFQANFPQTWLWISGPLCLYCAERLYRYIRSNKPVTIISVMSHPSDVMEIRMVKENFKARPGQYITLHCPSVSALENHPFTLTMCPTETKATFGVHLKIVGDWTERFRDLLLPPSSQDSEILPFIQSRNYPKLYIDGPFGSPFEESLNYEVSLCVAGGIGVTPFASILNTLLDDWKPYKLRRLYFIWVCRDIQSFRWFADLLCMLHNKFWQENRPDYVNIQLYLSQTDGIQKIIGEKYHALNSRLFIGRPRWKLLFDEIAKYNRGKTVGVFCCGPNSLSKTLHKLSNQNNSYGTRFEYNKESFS

[20] = target: NADPH oxidase 5 (Homo sapiens) (UniProt Q96PH1); experiment: NOX5-dependent H2O2 signal modulators, primary screen, NOX inhibitor project, cell-based, HEK293-NOX5, Amplex Red fluorescence (AID 1161); settings: HEK293-NOX5, ionomycin, 45 min, higher = more signal
NADPH oxidase 5 (Homo sapiens), sequence (Q96PH1 whole entry, looked up): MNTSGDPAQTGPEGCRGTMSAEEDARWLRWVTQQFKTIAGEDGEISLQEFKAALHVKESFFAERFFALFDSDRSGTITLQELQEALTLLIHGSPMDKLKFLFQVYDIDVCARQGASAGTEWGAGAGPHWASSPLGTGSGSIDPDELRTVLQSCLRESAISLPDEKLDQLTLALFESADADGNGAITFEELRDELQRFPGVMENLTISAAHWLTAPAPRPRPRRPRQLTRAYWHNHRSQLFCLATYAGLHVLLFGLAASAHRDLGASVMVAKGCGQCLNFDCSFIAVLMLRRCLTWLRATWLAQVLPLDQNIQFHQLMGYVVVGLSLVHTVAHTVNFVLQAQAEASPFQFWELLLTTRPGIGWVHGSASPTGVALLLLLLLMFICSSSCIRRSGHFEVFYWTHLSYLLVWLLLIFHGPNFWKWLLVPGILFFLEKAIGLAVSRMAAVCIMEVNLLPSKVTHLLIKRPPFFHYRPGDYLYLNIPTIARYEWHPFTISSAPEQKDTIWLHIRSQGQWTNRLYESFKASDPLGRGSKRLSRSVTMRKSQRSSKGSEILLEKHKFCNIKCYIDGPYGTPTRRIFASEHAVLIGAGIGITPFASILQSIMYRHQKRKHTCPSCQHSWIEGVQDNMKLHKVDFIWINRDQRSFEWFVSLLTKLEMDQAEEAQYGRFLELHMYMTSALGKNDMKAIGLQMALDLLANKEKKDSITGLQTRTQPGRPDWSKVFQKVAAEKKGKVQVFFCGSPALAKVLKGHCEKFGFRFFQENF

Compound | composite z-score [1] | z-score [2] | z-score [3] | z-score [4] | z-score [5] | composite z-score [6] | composite z-score [7] | composite z-score (Torsin-1A (Homo sapiens) [8]) | composite z-score (Torsin-1A (Homo sapiens) [9]) | composite z-score [10] | z-score [11] | composite z-score [12] | z-score [13] | z-score [14] | z-score [15] | z-score [16] | z-score [17] | z-score [18] | z-score [19] | z-score [20]
C=CCC(OC(C)=O)[C@@H]1[C@@H](N(Cc2cccc3ccccc23)C(=O)c2cccc3ccccc23)c2cc(OCCCO)ccc2N1C(=O)c1ccc2ccccc2c1 (stereo not given in full) | -0.23 | -2.35 (inactive) | 0.311 (inactive) | -1.1 (inactive) | 1.03 (inactive) | -0.0629 | -0.0288 | 0.0265 | -0.252 | 0.49 | 0.0047 (inactive) | -0.333 | 0.529 (inactive) | -0.128 (inactive) | 1.41 (inactive) | 0.0897 (inactive) | 0.914 | -2.77 (inactive) | -1.09 (inactive) | -2.66
C=CCNC(=O)[C@@H]1[C@H]2C(=O)O[C@H](c3ccccc3)[C@H](c3ccccc3)N2[C@H](c2ccc(OCCO)cc2)[C@@]12C(=O)N(C(=O)OCCOC)c1ccc(C#CCCO)cc12 | 0.85 | -3.32 (inactive) | -0.594 (inactive) | -0.375 (inactive) | 0.0859 (inactive) | 0.712 | -0.0521 | 0.625 | 0.582 | 1.17 | 3.11 (inactive) | 0.503 | 4.81 (inactive) | 0.343 (inactive) | -0.38 (inactive) | -1.47 (inactive) | 2.25 | 1.3 (inactive) | 0.821 (inactive) | -0.573
CC(C)C(=C=CC[C@@H](O)c1cccc(OCCO)c1)C[C@@H](O)c1ccccn1 | 0.189 | -0.846 (inactive) | -0.382 (inactive) | 1.13 (inactive) | -0.039 (inactive) | -0.637 | -0.13 | -0.84 | 0.405 | 0.935 | 0.599 (inactive) | 0.0502 | 8.55 (active) | 0.809 (inactive) | 0.489 (inactive) | 0.527 (inactive) | 0.0722 | -1.37 (inactive) | -0.666 (inactive) | -1.45
CCCCCN1CC=CC23O[C@@H]4/C=C\CCC(C)OC(=O)C4[C@H]2C(=O)N(CCCCCCO)[C@@H]3C1=O (stereo not given in full) | -0.399 | 0.259 (inactive) | -0.943 (inactive) | 0.467 (inactive) | 0.938 (inactive) | -0.749 | -0.153 | -0.96 | 0.109 | 0.758 | 1.6 (inactive) | 0.0378 | 1.25 (inactive) | 0.971 (inactive) | 0.26 (inactive) | 0.967 (inactive) | 2.19 | 1.25 (inactive) | 0.0532 (inactive) | 1.74
[N-]=[N+]=Nc1ccccc1C[C@]1(C(=O)NCc2ccccc2)COC(c2ccc(OCCCO)cc2)=N1 | 0.607 | -4.89 (inactive) | 0.106 (inactive) | 0.101 (inactive) | -1.31 (inactive) | 1.01 | -0.104 | 0.413 | 0.932 | 0.153 | 0.325 (inactive) | -0.442 | 30.8 (active) | 30.8 (active) | 3.25 (inactive) | 3.49 (inactive) | -0.351 | -3.07 (inactive) | -1.03 (inactive) | -1.91
CCOC(=O)C[C@H]1[C@H](OC(=O)c2ccc(-c3ccccc3)cc2)[C@@H](NC(=O)Cc2ccc(OC)cc2)c2cc(OCCCO)ccc2N1C(=O)Cc1ccc(OC)cc1 | -0.0129 | 0.247 (inactive) | 0.00724 (inactive) | 0.773 (inactive) | -0.834 (inactive) | -0.0417 | -0.128 | -0.305 | 0.0922 | -0.259 | 1.07 (inactive) | -0.0348 | 4.29 (inactive) | 0.4 (inactive) | 0.222 (inactive) | 0.211 (inactive) | 0.911 | 0.818 (inactive) | -0.868 (inactive) | 1.52
CC1CC/C=C\[C@H]2OC34C=CCN(CCN5CCOCC5)C(=O)[C@H]3N(C(C)CO)C(=O)[C@@H]4C2C(=O)O1 (stereo not given in full) | -0.409 | 0.181 (inactive) | 0.156 (inactive) | -0.0778 (inactive) | -0.0178 (inactive) | -1.16 | -0.0933 | -1.72 | -1.58 | 1.41 | -0.197 (inactive) | -0.147 | 0.77 (inactive) | -0.306 (inactive) | 0.753 (inactive) | 0.233 (inactive) | 0.0656 | 0.801 (inactive) | -0.323 (inactive) | 1.58
COc1ccc(CCNC(=O)[C@@]2(Cc3ccccc3I)c3ccccc3C(=O)N(Cc3ccccc3Cl)[C@H]2c2ccc(CO)cc2)cc1 | 0.0402 | -2.74 (inactive) | -0.144 (inactive) | 0.0387 (inactive) | 0.752 (inactive) | -0.555 | 0.502 | -0.36 | 0.397 | 0.527 | -1.2 (inactive) | 0.893 | 4.53 (inactive) | 1.52 (inactive) | 1.55 (inactive) | 0.473 (inactive) | 0.0403 | 0.898 (inactive) | 0.183 (inactive) | 1.39
